Source: PubChem BioAssay (DiRusso Lab, Biochemistry Department, University of Nebraska)
This excerpt belongs to a sample that is enriched for hits.
Chlamy TAG: inducers of TAG accumulation in Chlamydomonas, primary screen, qHTS, Chlamydomonas reinhardtii | 0.84% of 44,000 active | Nile Red fluorescence, 72 h | calls only at 10 µM (by protocol); call rule not given here;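 further: hits raise Nile Red signal meaning more stored TAG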
Active calls of the source: *; i = inactive; + = active, no number.

SMILES | Chlamy TAG
O=C(CNC(=O)C1CCCCC1)Nc1ccc(Br)cc1 | i
Cc1cc(C)c(OCCN2CCOCC2)c(C)c1 | i
COc1ccc(N2C(=O)CC(N3CCC(C(O)(c4ccccc4)c4ccccc4)CC3)C2=O)cc1 (stereo not given) | i
CC(=O)c1cccc(NS(=O)(=O)c2ccc(Cl)cc2)c1 | i
Cc1cc(N2CCCCC2)nc(N)n1 | i
CC1(C)CC(NC(=O)Cc2ccccc2[N+](=O)[O-])CC(C)(C)N1 | +
CCOc1ccc(Nc2cc(C)nc(N3CCOCC3)n2)cc1 | i
Cc1ccc(S(=O)(=O)NCCCN2CCOCC2)cc1 | i
CC1(C)Oc2ccc(NC(=O)c3ccc(C(=O)c4ccccc4)cc3)cc2O1 | +
O=C(c1ccc(F)cc1)N1CCN(C2C3CC4CC(C3)CC2C4)CC1 (stereo not given) | i
Cc1cccc2c(Nc3ccc(S(N)(=O)=O)cc3)c3ccc([N+](=O)[O-])cc3nc12 | i
O=[N+]([O-])c1ccc2nc(N3CCN(Cc4ccc5c(c4)OCO5)CC3)sc2c1 | i
Cc1cccc(NC2CC(=O)N(c3cccc(Cl)c3)C2=O)c1 (stereo not given) | i
CCSc1nnc(NC(=O)COc2ccc(Cl)cc2Cl)s1 | i
Cc1ccc(S(=O)(=O)N(CC(=O)N2CCC(C(N)=O)CC2)c2ccccc2F)cc1 | i
Cc1ccc2oc(-c3ccc(NC(=O)Cc4cccs4)cc3)nc2c1 | i
Clc1ccc(CN2CCN(c3ccccn3)CC2)cc1 | i
CCOc1ccc(Br)cc1/C=C/c1[nH]c(=O)[nH]c(=O)c1[N+](=O)[O-] | i
CC(=O)Nc1ccc2nc(SCC(=O)Nc3ccc(F)cc3)sc2c1 | i
O=[N+]([O-])c1ccc(O)c(CN2CCOCC2)c1 | i
Cc1ccsc1CN1CCN(c2cccc(C)c2C)CC1 | i
COc1ccc(C(=O)c2ccc(N3CCOCC3)c([N+](=O)[O-])c2)cc1 | i
COc1cc2c(cc1OC)CN(Cc1ccc(N(C)C)cc1)CC2 | i
Clc1ccccc1CN1CCOCC1 | i
COc1ccc(CN2CCN(Cc3cccc(OC)c3OC)CC2)cc1 | i
SMILES | Chlamy TAG
CCOc1cccc(OCCN2CCCC2)c1 | i
CN(c1ccc(C(=O)NC2CCCCCC2)cc1)S(=O)(=O)c1ccccc1 | +
Cc1ccc2oc(-c3ccc(Cl)c(NC(=O)c4ccc(Br)o4)c3)nc2c1 | i
CCN(CC)CC(=O)Nc1ccc(Br)cc1 | +
Cc1ccc2nc(SCc3ccccc3)c(C=O)c(=O)n2c1 | +
Cc1cc(Cl)c(OCCOCCN2CCNCC2)c(Cl)c1 | i
Cc1ccc(C(C)(C)C)c(OCCCCN2CCN(C)CC2)c1 | i
COc1ccccc1CC(=O)Nc1ccc2c(c1)OCCO2 | i
c1cc2c(cc1CNC1CCCC1)OCO2 | +
CCOc1cccc(CN2CCC(C(=O)NCc3ccccn3)CC2)c1O | i
COc1cc(CN2CCCCC2)cc(OC)c1OC | i
O=[N+]([O-])c1ccc(CN2CCOCC2)cc1 | i
Cc1cc(C)c(C#N)c(SCC(=O)N2CCOCC2)n1 | i
Cc1nnc(NC(=O)CCCc2ccccc2)s1 | i
O=C(CSc1nnnn1-c1ccc(Cl)cc1)Nc1ccc(Cl)cc1Cl | i
Cc1cc(=O)[nH]c(N2CCOCC2)n1 | i
Cc1cc(OCCCCN2CCN(C)CC2)cc(C(C)C)c1 | +
CC(NCC(O)COc1ccc(Br)cc1)c1ccccc1 (stereo not given) | i
C(=C\c1ccccc1)/CN1CCN(C2CCc3ccccc3C2)CC1 (stereo not given) | +
C#CCSc1nc2ccccc2n1C(=O)c1cccs1 | i
COc1ccc(C(=O)Nc2nc(-c3ccccc3)c(C)s2)c(OC)c1 | i
O=C(C1CCN(CC2CCCCC2)CC1)N1CCN(c2ccccc2)CC1 | i
COc1ccc(OC)c(/C=C(\C#N)c2ccc([N+](=O)[O-])cc2)c1 | i
COc1ccc(C(=O)Nc2cccc(NC(=O)c3ccccc3C)c2)cc1[N+](=O)[O-] | i
N#Cc1c(-n2ncnc2-c2cccnc2)sc2c1CCCCC2 | +
SMILES | Chlamy TAG
NC(=O)C1CCN(C(=O)c2ccc(CN3CCc4ccccc4C3)cc2)CC1 | i
Cc1cc(OCC(O)CN2CCN(c3ccccc3)CC2)ccc1C(C)C (stereo not given) | i
O=[N+]([O-])c1ccc(CNC2CCCCCC2)cc1 | +
O=S(=O)(Nc1ccc(Cl)cc1O)c1ccccc1 | i
CC(=O)c1cccc(NC(=O)C(Cc2ccc([N+](=O)[O-])cc2)N2C(=O)c3ccccc3C2=O)c1 (stereo not given) | i
OCCN1CCN(C2CCCCCCC2)CC1 | i
O=[N+]([O-])c1ccc(CN2CCC(N3CCCCC3)CC2)cc1 | i
